This is an account of results in PubChem BioAssay (NCI).

This is part of a sample that, as a whole, favours compounds with a hit. Of some 83,000 tested, about 20% had one in any assay.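 Treatment: one concentration, 48 hours, 96-well format. Scoring: percent growth, with anything below 10 considered active.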 A number with no mark means an inactive call. Active and inactive are the calls of the source.

Holding throughout (assay): NCI-60 one-dose screen, 48 h (100 = growth as untreated, 0 = no growth, -100 = all killed)
Common to all, as to settings: 10 µM unless noted

Experiment [1] has as its system NCI-H23 lung.
For experiment [2], the system named is NCI-H226 lung.
The subject of experiment [3] is NCI-H322M lung.
The test system of experiment [4] is HOP-62 NSCLC.
Experiment [5] concerns NCI-H460 lung.
Experiment [6] deals with NCI-H522 lung.
For experiment [7], the system named is A549/ATCC NSCLC.
For experiment [8], the system named is 786-0 renal.
The test system of experiment [9] is COLO 205 colon.
The subject of experiment [10] is DU-145 prostate.
Experiment [11] has as its system K-562 leukemia.
Experiment [12] concerns MALME-3M melanoma.
In experiment [13] the test system is MDA-MB-231 breast.
For experiment [14], the system named is RXF 393 renal.
Experiment [15] has as its system SF-268 CNS.
Experiment [16] deals with SF-539 CNS.
Experiment [17] concerns UACC-257 melanoma.
The test system of experiment [18] is M14 melanoma.
Experiment [19] has as its system HCT-15 colon.
Experiment [20] has as its system SF-295 CNS.

For `Clc1ccc2nc(Cl)c3ccccc3c2c1`, the growth in experiment [1] was 84.6%; in [2], 71.7%; in experiment [3], 37.6%; in [4], 58.3%; in experiment [5], -1.38% (active); in experiment [6] it was 75.7%. Also, the growth was 28.7% in experiment [7]; 46.8% in [8]; 78.3% in experiment [9]; 62.9% in experiment [10]; 88% in experiment [11]; 67.2% in experiment [12]. The growth in [13] is 74.9%; in experiment [14] it was 59.6%; in experiment [15], 76.3%; in experiment [16], 63.8%; in [17] it was 93.1%; in experiment [18], 99.9%. In addition, the growth in experiment [19] is 91.4%.

On to `O=C(Nc1ccc(OCc2nnc(-c3ccccc3)o2)c(F)c1)Nc1ccc(Cl)c(C(F)(F)F)c1`, for which the growth in [1] was 8.65% (active); in experiment [2], 59.3%; in experiment [3], 28.8%; in [4] it was 13.6%; in experiment [5] it was -0.0623% (active); in experiment [6] it was 13.9%. Further, the growth in experiment [7] was 11.6%; in experiment [8], 53.2%; in experiment [9], -46.3% (active); in [10] it was 10%; in experiment [11], 12.9%; in [12], 8.78% (active). Besides, the growth in experiment [13] is 29.3%; in experiment [14] it was 45.9%; in experiment [15] it was 36.2%; in experiment [16] it was 36.1%; in experiment [17], 28.3%; in experiment [18], 23.8%. Also, in [19], the growth is 11.8%.

Take `O=C1/C(=N/O)CCc2ccccc21`: the growth is 98.1% in experiment [1]; 101% in experiment [2]; 102% in experiment [3]; 91.5% in experiment [4]; 92.6% in experiment [5]; 94% in experiment [6]. Also, the growth in [7] was 103%; in experiment [8], 111%; in [9], 100%; in [10] it was 100%; in experiment [11], 19.4%; in experiment [12] it was 91.7%. The growth in experiment [13] is 79.7%; in experiment [14], 96.7%; in experiment [15] it was 91%; in experiment [16] it was 88.5%; in experiment [17], 90.7%; in experiment [18], 104%. In addition, in experiment [19], the growth is 102%.

Turning to `O=[P@@]1(c2ccccc2)O[C@H](COCc2ccccc2)[C@@H](OCc2ccccc2)[C@H](OCc2ccccc2)[C@H]1NCc1ccccc1`, the growth in experiment [1] was 20.5%; in experiment [2] it was 40.6%; in experiment [3], 47.9%; in [4] it was 54.3%; in experiment [5], 4.06% (active); in experiment [6] it was 20.5%. In addition, the growth is 13.3% in experiment [7]; 13.9% in experiment [8]; -57.2% (active) in experiment [9]; 45.7% in experiment [10]; 6.58% (active) in [11]; -7.61% (active) in experiment [12]. Besides, the growth in experiment [13] was 13.6%; in [14], 28.7%; in experiment [15], 32.2%; in [16], 27.2%; in [17], 22.5%; in [18], 15.2%. Further, the growth in [19] is 15.9%.

Regarding `CSc1nnc(C2=CC(=O)c3ccccc3C2=O)n1-c1ccccc1`, the growth in [1] is 83.9%; in experiment [2], 85.5%; in experiment [3], 91.1%; in [4], 100%; in [5], 83.6%; in experiment [6], 64.5%. Also, the growth in experiment [7] was 76.3%; in experiment [8], 95.2%; in [9] it was 110%; in experiment [10], 104%; in [11], -0.209% (active); in [12], 84.9%. Besides, the growth was 93.2% in experiment [13]; 92% in [15]; 85.8% in experiment [20]; 98.1% in experiment [16]; 86.7% in experiment [17]; 92% in [18]. In experiment [19], the growth was 95.3%.

Consider `S=C1SCN(Cc2ccccc2)CN1Cc1ccco1`, for which the growth in [1] is 94.1%; in experiment [2], 111%; in [3] it was 112%; in [4], 85.3%; in experiment [5] it was 105%; in [6], 4.84% (active). Further, the growth in [7] was 101%; in experiment [8] it was 90.5%; in [9], 83.3%; in experiment [10], 68.3%; in experiment [11] it was 11.6%; in experiment [12] it was 94%. Moreover, the growth in experiment [13] is 91.3%; in [14], 101%; in experiment [15] it was 94.2%; in experiment [16] it was 65.8%; in experiment [17] it was 72.4%; in experiment [18] it was 87.1%. Besides, the growth in experiment [19] was 41.7%.
